An excerpt weighted towards active compounds, which were near 12% of everything screened.
HP1b binding inh: HTS for Inhibitors of HP1-beta Chromodomain Interactions with Methylated Histone Tails; Chromobox protein homolog 1 (Homo sapiens), P83916; AlphaScreen HP1-beta / biotin-H3K9me3 peptide binding; Potency, µM (top dose mostly 114 µM), inactives show at the top dose activity change, negative = inhibition, usual class: inhibitors; actives 0.56% (n = 390,000); also: nearly all actives have a fitted effect of over 70% in size
Target sequence (P83916 whole entry, looked up): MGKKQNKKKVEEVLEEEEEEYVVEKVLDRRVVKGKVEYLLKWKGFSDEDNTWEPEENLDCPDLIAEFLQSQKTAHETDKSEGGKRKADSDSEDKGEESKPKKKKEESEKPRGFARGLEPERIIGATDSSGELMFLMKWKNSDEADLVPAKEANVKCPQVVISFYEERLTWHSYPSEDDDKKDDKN
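HP1-beta protein (50 nM final) preincubated 30 min at room temperature with biotinylated H3(1-18)K9me3 peptide (50 nM) in PBS pH 7.4, 0.01% Tween-20, then compound added for 30 min. AlphaScreen streptavidin donor/nickel chelate acceptor beads (10 ug/mL final), 30 min dark, luminescence read.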
JMJD2A Tudor inh: qHTS Assay for Inhibitors of JMJD2A-Tudor Domain | Lysine-specific demethylase 4A (Homo sapiens), O75164 | AlphaScreen JMJD2A-Tudor / H3K4me3 peptide binding | Potency, µM (series often up to 114 µM), for inactives: at the top dose activity change, negative = inhibition, hits mostly inhibitors | actives 4.4% (n = 390,000) | AID 504339, 2011; also: % is scaled to controls: 0 for no effect and ±100 for the full control effect; nearly all actives have a fitted effect of over 50% in size
Sfp PPTase inh: qHTS Assay for Inhibitors of Bacillus subtilis Sfp phosphopantetheinyl transferase (PPTase); 4'-phosphopantetheinyl transferase ffp (Bacillus subtilis), Q9F4F7; Biochemical Sfp PPTase activity, qHTS; Potency, µM, without a hit: largest response in the series, negative = inhibition, most hits filed as inhibitors; actives 3.5% (n = 310,000); AID 1490, 2009;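 also: the enzyme is Sfp with the accession as filed and its product quenches rhodamine fluorescence; 0% = enzyme reaction without inhibitor and -100% = no enzyme wells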
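Fluorescence-quenching assay: 15 nM Sfp-PPTase preincubated 15 min at room temperature with compound, then 5 uM rhodamine-CoA and 12.5 uM BHQ-2-labelled YbbR peptide added. Fluorescence (ex 525/em 598 nm) read at start and after 30 min; difference gives rate.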
L3MBTL1 inh: qHTS Assay for the Inhibitors of L3MBTL1; Lethal(3)malignant brain tumor-like protein 1 (Homo sapiens), Q9Y468; AlphaScreen L3MBTL1–H3K9me1 peptide binding; Potency, µM (doses to about 57.1 µM), for the others: at the top dose activity, negative = inhibition, usual class: inhibitors; actives 0.66% (n = 230,000); AID 485360, 2010; also: % is scaled to controls: 0 for no effect and ±100 for the full control effect; nearly all actives have a fitted effect of over 60% in size
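AlphaScreen proximity signal between nickel-chelate acceptor and streptavidin donor beads (final 10 ug/mL) reports binding of 50 nM L3MBTL1 to 75 nM biotin-H3 K9me1 peptide; complex incubated with compounds 30 min at room temperature; cefsulodin titration as control.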
BAZ2B block: qHTS Assay for Inhibitors of BAZ2B. Bromodomain adjacent to zinc finger domain protein 2B (Homo sapiens), Q9UIF8. AlphaScreen BAZ2B-H3K14Ac peptide displacement. Potency, µM (top dose mostly 114 µM), for inactives: at the top dose activity change, negative = inhibition, most hits filed as inhibitors. actives 4.4% (n = 360,000); also: % is scaled to controls: 0 for no effect and ±100 for the full control effect; nearly all actives have a fitted effect of over 60% in size
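BAZ2B 50 nM plus b-H3(5-23)K14Ac 50 nM, PBS pH 7.4/0.01% Tween-20, 30 min RT; compound added (max 110 uM), 30 min RT; streptavidin donor/Ni-chelate acceptor beads 10 ug/mL final, 20 min dark; AlphaScreen read.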
G9a block: qHTS Assay for Inhibitors of Histone Lysine Methyltransferase G9a | AID 504332, 2011 | actives 8.8% (n = 350,000) | G9a H3K9 monomethylation, AlphaScreen, 2 h | Potency, µM (titrated, usually from 102 µM), for the others: at the highest dose activity, negative = inhibition, hits mostly inhibitors; also: % is scaled to controls: 0 for no effect and ±100 for the full control effect; nearly all actives have a fitted effect of over 75% in size
Target sequence (Q96KQ7 913-1193 limits assumed): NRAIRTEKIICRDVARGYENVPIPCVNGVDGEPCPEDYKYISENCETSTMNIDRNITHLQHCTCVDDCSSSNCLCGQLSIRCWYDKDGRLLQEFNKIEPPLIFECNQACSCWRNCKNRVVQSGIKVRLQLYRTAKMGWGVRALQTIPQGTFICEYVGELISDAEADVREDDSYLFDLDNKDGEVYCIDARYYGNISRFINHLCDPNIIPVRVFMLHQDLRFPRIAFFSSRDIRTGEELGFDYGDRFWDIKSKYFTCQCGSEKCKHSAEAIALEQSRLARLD
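AlphaScreen detection with an anti-monomethyl H3K9 antibody quantified product after a 2 h room-temperature reaction containing 500 nM biotinylated H3K9 peptide, 20 µM SAM and 20 nM enzyme, which had been preincubated 15 min with compound.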
* marks the source's active call; other numbers are inactive results; ? = inconclusive; . = no result shown; [ ] = remark or other dose. Calls follow the shape of the dose curve; as a rule, active = well fitted curve in the direction sought with a large enough effect; inconclusive = small, poorly fitted or top-dose-only effect, or another doubt; inactive = no such curve, though single readings can be large; an effect the other way counts as inactive or inconclusive. Potency is read from the fitted curve at half-maximal effect.

SMILES | HP1b binding inh | JMJD2A Tudor inh | Sfp PPTase inh | L3MBTL1 inh | BAZ2B block | G9a block
Cc1[nH]c2ccccc2c1-c1csc(NC(=O)CSCCO)n1 | -14% | ? | 7% | . | ? | 71µM*
O=C(NC(=S)Nc1cccc2c(O)cccc12)c1ccccc1[N+](=O)[O-] | 24% | -12% | 13% | . | -25% | ?
COc1ccc(N(CC(=O)N/N=C/c2ccco2)S(=O)(=O)c2ccccc2)cc1 | ? | ? | 1% | ? | ? | 50µM*
OC[C@H](S)CS | . | . | 2.2µM* | . | . | 1µM*
COc1ccccc1CNC(=O)CN1C(=O)CCn2nc(-c3ccccc3)cc21 | -9% | -27% | . | . | 1%[57.1 µM] | -31%[59 µM]
Cc1ccn2c(Nc3c(C)cccc3C)c(-c3ccsc3)nc2c1 | -20% | ? | . | . | -36% | 10µM*
CCn1c(COc2ccc3c(c2)OCO3)nnc1SCC(=O)c1ccc(Cl)cc1 | 18% | -10% | 3% | . | -1% | 50µM*
CCN(CC)c1ccc(/C=N/N2C(=O)c3ccccc3C2=O)c(O)c1 | 9% | -26% | ? | 33% | 15% | ?
CCCOC(=O)c1cc(-c2ccc(/C=C3/C(=O)N(C)C(=O)C(C#N)=C3C)o2)ccc1Cl | ? | 56µM* | . | . | . | .
Cc1ccc(C(=O)Oc2ccc(-c3nccc(-c4ccccn4)n3)cc2)cc1 | 22% | 16% | -4% | 0% | 3% | -4%[59 µM]
COc1ccccc1N1CCN(/N=C/c2ccc(O)c(O)c2)CC1 | 28µM* | 22µM* | 22µM* | -17% | 50µM* | -120%[12.7 µM]
NC(=NCCc1ccccc1)c1cccc([N+](=O)[O-])c1 | 17% | -15% | 2% | -2% | -6%[0.457 µM] | 1%[59 µM]
CC1CCc2c(sc3nc(SCC(=O)NCc4ccco4)nc(N)c23)C1 (stereo not given) | 11% | ? | -9% | 0% | -4% | ?
Cc1csc(=Nc2cccnc2)n1CC1CCCCC1 | 6% | -22% | -11% | -6% | 45µM* | ?
CN(CC(=O)Nc1cccc(F)c1)C(=O)c1ccccc1OCCOc1ccccc1 | 14% | -9% | . | -4% | 6% | -1%
Cc1nc2ccn(Cc3cccs3)c(=O)c2cc1C(=O)N1CCN(c2ccccc2F)CC1 | 7% | -28% | . | . | ? | 11%[59 µM]
CCOCc1nnc(NC(=O)c2cc(OC)cc(OC)c2)s1 | 21% | -27% | -13% | -6% | -16% | 32µM*
CCCCNc1c(-c2ccc(OC)c(SC3CCCCC3)c2)nc2ccc(C)cn12 | 21% | ? | . | -14% | . | .
COC(=O)C1CCN(C(=O)C2CCN(C(=O)[C@@H](NS(=O)(=O)c3ccc(C)cc3)C(C)C)CC2)CC1 | 20% | -18% | 11% | . | 30% | .
O=C(Cc1nnc(NC(=O)Nc2ccc(F)cc2)s1)NCc1ccccc1 | 25% | -10% | -5% | . | -24% | 9%
CCOC(=O)N1CCC(N2CCN(c3ccccc3)CC2)CC1 | 19% | -21% | 11% | 1% | -36% | -86%
COc1ccc(-c2ccc(/C=C3\C(=O)N(c4ccccc4)N=C3c3ccccc3)o2)c([N+](=O)[O-])c1 | 3.5µM* | ? | 13% | -17% | 8.9µM* | 7.1µM*
O=C(CN1CCN(c2ccc(F)cc2)CC1)N(C1CCCC1)C1CCS(=O)(=O)C1 (stereo not given) | 12% | -13% | . | 6% | 6% | -7%[2.33 µM]
O=C(O)CC/C(=C\c1ccc(Cl)c([N+](=O)[O-])c1)c1nc2ccccc2s1 | 19% | -25% | -14% | -3% | -39% | -48%
COc1ccc(NC(=S)NCCc2ccc(Cl)cc2)c(OC)c1 | -2% | -35% | 12% | -17% | ? | -29%
SMILES | HP1b binding inh | JMJD2A Tudor inh | Sfp PPTase inh | L3MBTL1 inh | BAZ2B block | G9a block
COc1ccc(S(=O)(=O)N2CCN(CC(=O)Nc3ccc(C)c(F)c3)CC2)cc1 | 16% | -20% | -25% | -8% | 5% | 45µM*
CCC(C)NC(=O)C(=O)Nc1c2c(nn1-c1ccccc1)CS(=O)(=O)C2 (stereo not given) | -14% | 45µM* | . | . | ? | ?
O=C(C[n+]1cc(Br)cc2ccccc21)c1ccc(Br)cc1 | 5% | ? | -5% | -1% | -34% | 28µM*
CC(C)=NO[C@@H](C)c1cn([C@H](CO)Cc2ccccc2)nn1 | . | . | 6% | . | . | .
Cc1cc(C)nc(SCc2nc3nc(C)cc(C)n3c2Br)n1 | 24% | -9% | 0% | 3% | -19% | 50µM*
C#CCOCCOCCOCCNc1nc(N2CCN(C(=O)CCCCCCCCCCNC(=O)Cn3cc(CCCCCN)nn3)CC2)nc(N2CCN(C(=O)CCCCCCCCCCNC(=O)Cn3cc(CCCCCN)nn3)CC2)n1 | ? | 56µM* | . | 16% | 56µM* | -13%[2.33 µM]
COC(=O)C1=C(C)N(Cc2ccccc2)C(=O)/C1=C\c1ccco1 | ? | ? | -26% | ? | 18µM* | 28µM*
CC(Sc1nnc(-c2cccs2)n1N)C(=O)NCC1CCCO1 (stereo not given) | 22% | 2% | . | 3% | 4% | 50µM*
O=C(CCCOc1ccc(Cl)cc1Cl)Nc1cccnc1 | 26% | -16% | 23% | . | 5% | 45µM*
CCS(=O)(=O)Nc1cccc(C2=NN(S(=O)(=O)c3ccc(C)cc3)C(c3ccco3)C2)c1 (stereo not given) | 23% | ? | 50µM* | . | . | ?
COC(=O)C(CC(=O)O)NCc1ccco1 (stereo not given) | 3% | 20µM* | ? | 6% | ? | .
CC(C)(C)C(=O)N/C(N)=N/c1nc2ccccc2o1 | 27% | 9% | 21% | 6% | 7% | 27%
CCCn1c(=O)c2sccc2n2c(CCCC(=O)NC3CCCCC3)nnc12 | 44% | 5% | . | . | -4% | -2%[59 µM]
CC(C)Oc1ccc(CNC(=O)c2cnc3sc(N4CCCCCC4)nn3c2=O)cc1 | 10% | -11% | . | . | -17% | -4%[59 µM]
CCCCNc1nc(Oc2ccc(OCC)nn2)nc(N2CCOCC2)n1 | 46% | -8% | . | . | 0% | -3%[59 µM]
Cc1ccc(-c2n[nH]c(=S)n2/N=C/c2ccc(C(=O)O)cc2)cc1 | 34% | 3.2µM* | ? | . | -16% | 3.2µM*

Screens as filed in PubChem.
